Out of some 310,000 compounds screened, about 2,200 (0.71%) showed an effect of 50% or more. Effects have a minus sign here. Many of the other results were omitted from the sample, so strong results are more common in it than they were.

human ether-à-go-go-related gene (hERG) potassium channel, sequence (Q12809 whole entry, looked up): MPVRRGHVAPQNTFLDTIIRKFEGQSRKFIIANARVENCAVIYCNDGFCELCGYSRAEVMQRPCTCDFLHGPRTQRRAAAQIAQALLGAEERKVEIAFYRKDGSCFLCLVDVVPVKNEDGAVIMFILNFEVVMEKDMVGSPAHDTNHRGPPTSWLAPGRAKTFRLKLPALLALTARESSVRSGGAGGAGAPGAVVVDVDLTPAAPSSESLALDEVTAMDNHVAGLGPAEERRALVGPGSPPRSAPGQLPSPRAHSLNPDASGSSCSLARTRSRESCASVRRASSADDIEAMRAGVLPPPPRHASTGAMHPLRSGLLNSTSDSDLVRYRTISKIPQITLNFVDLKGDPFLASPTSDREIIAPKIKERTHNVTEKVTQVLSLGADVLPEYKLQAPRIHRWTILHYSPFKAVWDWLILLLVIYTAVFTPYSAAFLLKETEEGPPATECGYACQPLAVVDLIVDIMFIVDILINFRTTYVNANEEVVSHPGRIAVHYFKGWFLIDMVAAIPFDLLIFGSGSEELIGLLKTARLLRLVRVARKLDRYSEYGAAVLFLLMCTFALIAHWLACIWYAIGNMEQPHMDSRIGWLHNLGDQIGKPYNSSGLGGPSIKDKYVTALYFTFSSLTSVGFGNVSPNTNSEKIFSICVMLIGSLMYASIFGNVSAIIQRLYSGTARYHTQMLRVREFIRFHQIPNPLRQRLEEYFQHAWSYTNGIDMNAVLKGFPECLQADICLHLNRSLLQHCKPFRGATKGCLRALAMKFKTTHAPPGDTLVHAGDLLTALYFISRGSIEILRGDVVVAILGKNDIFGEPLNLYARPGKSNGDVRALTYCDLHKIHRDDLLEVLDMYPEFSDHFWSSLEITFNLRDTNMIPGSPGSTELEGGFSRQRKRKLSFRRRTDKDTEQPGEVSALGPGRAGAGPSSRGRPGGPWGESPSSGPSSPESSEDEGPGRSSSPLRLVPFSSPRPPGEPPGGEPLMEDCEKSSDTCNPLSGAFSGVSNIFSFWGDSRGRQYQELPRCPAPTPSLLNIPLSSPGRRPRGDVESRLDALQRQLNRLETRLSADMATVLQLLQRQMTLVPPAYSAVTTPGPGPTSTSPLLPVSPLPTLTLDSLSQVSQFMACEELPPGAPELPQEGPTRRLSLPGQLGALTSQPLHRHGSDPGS

This test has as its target human ether-à-go-go-related gene (hERG) potassium channel (human, UniProt Q12809). The test can be described thus: primary screen, population patch clamp on CHO cells stably expressing hERG; higher = less effect of the substance.
Turning to `CCOC(=O)C1(CCc2ccccc2)CCN(Cc2cccc3cnccc23)CC1`, the “hERG current change (%, negative = inhibition) at 1uM” value was -4.67%.
With `COC(=O)c1sc(NC(=O)c2cc(-c3ccccc3)nc3ccccc23)c(C#N)c1C`, the “hERG current change (%, negative = inhibition) at 1uM” value worked out at -6.75%.
Next, `COc1cccc(CC2(CO)CCCN(Cc3cn[nH]c3-c3ccccc3)C2)c1` (stereo not shown): -6.05%.
Next, `Cc1cccc(NC(=O)c2cc([N+](=O)[O-])ccc2N2CCN(C)CC2)c1`: -41.2%; `COc1ccc(NC(=O)CN2C(=O)C(C)SC(C)C2=O)cc1` (stereo not shown): 6.14%; `CCOc1cc(CN2CCC(CO)(Cc3cccc(C(F)(F)F)c3)CC2)ccc1OC`: -78%.
In the case of `CN1CCN(C(=O)/C(=C/c2ccco2)NC(=O)c2ccccc2)CC1`, the “hERG current change (%, negative = inhibition) at 1uM” value is -37.1%.
Next, `O=C(C1CC(=O)N(c2ccccc2)C1)N1CCN(c2ccc(F)cc2)CC1` (stereo not shown): -8.63%; `Cc1nc2sccn2c(=O)c1S(=O)(=O)N1CCN(c2ccc(F)cc2)CC1`: -23%.
Under `CCOc1ccc(NC(=O)CN(C)C(=O)c2ccc(-c3ccc(C(C)=O)cc3)o2)cc1OCC` stands 10.5%; under `Cc1ccc(NC(=O)c2ccc3ccccc3n2)cc1S(=O)(=O)N1CCOCC1`, 14%; under `CC(/C=N/n1c(-c2ccco2)n[nH]c1=S)=C\c1ccco1`, 13.9%.
As for `Cc1ccccc1NC(=O)C1CCN(c2cc(-c3ccccc3)nc3ncnn23)CC1`, the “hERG current change (%, negative = inhibition) at 1uM” value was determined as 5.72%.
`COc1ccc(/C=N\NC(=O)c2cc(O)c(O)c(O)c2)cc1CN1CCN(c2ccc(F)cc2)CC1`: the “hERG current change (%, negative = inhibition) at 1uM” value was determined as 10.4%.
As for `Cn1ccc(NC(=O)c2ccc(Cl)cc2)n1`, the “hERG current change (%, negative = inhibition) at 1uM” value was found to be 11%.
Consider `CS(=O)(=O)NNC(=O)CN1C(=O)C2C3C=CC(C3)C2C1=O` (stereo not shown), for which the “hERG current change (%, negative = inhibition) at 1uM” value is 22.9%.
Next, `CCC(=O)Nc1ccc2oc(-c3ccccc3Br)nc2c1`: 9.07%; `COC(C(=O)Nc1ccc(S(=O)(=O)Nc2c(C)cccc2C)cc1)c1ccccc1` (stereo not shown): -69.6%; `Cc1c(CC(=O)O)c(=O)oc2c(C)c3occ(-c4ccccc4)c3cc12`: 19.9%.
Under `CCN(CC)S(=O)(=O)c1cccc(C(=O)Nc2ccc(C#N)cc2)c1` stands -74%.
Under `CC(C)C[C@@H](C(=O)NC1CCN(Cc2ccccc2)CC1)N1C(=O)N2CCc3c([nH]c4ccccc34)[C@@]2(C)C1=O` stands -12.1%; under `Cc1ccc(-n2c(-c3ccccc3)c[n+]3c2CCc2ccccc2-3)c(C)c1.[Br-]`, -82.5%.
On to `O=[N+]([O-])c1ccc(N2CCN(S(=O)(=O)c3ccccc3)CC2)c2cccnc12`, for which the “hERG current change (%, negative = inhibition) at 1uM” value is listed as -75.6%.
Under `CCOc1ccc(C2=CSC3=NCCN23)cc1Cl` stands 10.2%.
In the case of `CCN(CC(=O)Nc1ccc(OC(F)F)cc1)C1CCCCC1`, the “hERG current change (%, negative = inhibition) at 1uM” value is -61.6%.
Take `COc1ccc(/C=N/Nc2ccccc2C(=O)O)cc1Cn1cc([N+](=O)[O-])cn1`: the “hERG current change (%, negative = inhibition) at 1uM” value is listed as 6.26%.
Next, `Cc1cccc(Nc2cc(C)nc3ccccc23)c1.Cl`: -33.5%; `CCN(CC)/C(=N\S(=O)(=O)c1ccccc1C)c1ccccc1`: -5.09%; `OC(CN1CCN(c2ncc(C(F)(F)F)cc2Cl)CC1)c1ccccc1` (stereo not shown): 1.4%.
On to `COCCNC(=S)NNC(=O)c1cc(C2CC2)nc2ccccc12`, for which the “hERG current change (%, negative = inhibition) at 1uM” value turned out to be 14.8%.
Under `O=C1N(C2CCCC2)C[C@@H]2C[C@@H](c3cccn3-c3nccs3)N3CCC[C@@]123` stands -60.3%; under `O=C(c1ccc(F)cc1)C1CCN(C(=O)NCc2ccccc2)CC1`, -5.59%; under `Cc1oc(-c2ccoc2)nc1CN(CC1CCC(=O)N1)C(C)C` (stereo not shown), 11.6%.
In the case of `COc1ccc(N2CCN(C(=O)C3CCCN(S(=O)(=O)c4ccc(F)cc4)C3)CC2)cc1` (stereo not shown), the “hERG current change (%, negative = inhibition) at 1uM” value is recorded as -7.16%.
On to `CCOC(=O)c1c(NC(=S)Nc2ccccc2)sc2c1CCCCC2`, for which the “hERG current change (%, negative = inhibition) at 1uM” value stood at 12.8%.
Under `CCOC(=O)C1(CCc2ccccc2)CCN(Cc2ccc(NC(C)=O)cc2)CC1` stands -72.5%; under `CCc1cc(C(=O)COc2ccc(F)cc2)c(O)cc1O`, 5.76%; under `CCOc1ccc(OCCNC2CCCC2)cc1`, 2.09%.
Consider `Cl.OC(COc1ccccc1)CN1C2=NCCCN2c2ccccc21` (stereo not shown), for which the “hERG current change (%, negative = inhibition) at 1uM” value is given as -54.6%.
As to `COC(=O)c1cc(S(=O)(=O)NCC2CCN(Cc3cccc(F)c3)CC2)c[nH]1`, the “hERG current change (%, negative = inhibition) at 1uM” value is listed as 2.87%.
Turning to `CCS(=O)(=O)N1Cc2ccccc2CC1C(=O)Nc1ncc(C)s1` (stereo not shown), the “hERG current change (%, negative = inhibition) at 1uM” value is on record as 7.83%.
Next, `Cc1ccc2c(CC(=O)NCC3(N4CCOCC4)CCCCC3)coc2c1C`: -5.15%.
Next, `O=C(c1ccc(-c2ccc([N+](=O)[O-])cc2)o1)N1CCCCCCC1`: -6.48%.

The values above are taken from article PMC4336329 (PLoS ONE, 2015).
